# cardiac RTF act – cardiac RTF calcium sensitivity activators, primary screen, biochemical, IANBD-TnC fluorescence, EC20 calcium. activation, % at 7.2 µM. IANBD-labeled TnC RTF fluorescence at EC20 calcium; 0% EC20 calcium, 100% full calcium. AID 493008, 2010. 0.24% of 340,000 active. Troponin I, cardiac muscle (Homo sapiens) + Troponin T, cardiac muscle (Homo sapiens) + …;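 active means activation above the mean over all tested compounds plus 3 SD, cut at about 30% in these data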;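 further: rise in fluorescence read as greater calcium sensitivity of cardiac thin filaments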
# RTF Ca sens inh – cardiac RTF calcium sensitivity inhibitors, primary screen, biochemical, IANBD-TnC fluorescence, EC70 calcium. Troponin I, cardiac muscle (Homo sapiens) + Troponin T, cardiac muscle (Homo sapiens) + …. IANBD-labeled cardiac RTF, Ca2+ fluorescence. inhibition, % at 7.15 µM. 0.12% of 340,000 active. AID 493244, 2011;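 active means inhibition above the mean inhibition of all tested compounds plus 3 SD, cut at about 17% in these data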;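 further: assay run at fixed EC70 calcium of 1.6 mM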
# Myeloid diff 2 – induction of myeloid progenitor differentiation, primary screen, cell-based, flow cytometry, MLPCN library | ER-HoxA9 myeloid progenitors, lysozyme-GFP differentiation | calls only at 10 µM | 1% of 360,000 active | AID 624256, 2012;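 active means normalized GFP-positive differentiation at or above the plate's own cutoff, the solvent-only control mean plus 3 SD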;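 further: cells exposed to compound for four days before flow analysis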
# CRFBP-R2 block – antagonists of CRF-BP/CRF-R2 complex, primary screen, cell-based, HEK293, calcium dye fluorescence, uHTS | CRF-induced calcium fluorescence | inhibition, % at 11.8 µM | 0.59% of 350,000 active | AID 588475, 2011;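 active means inhibition of the ligand-induced calcium signal above about 50% at the single tested concentration, limit read from the data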
# CRFR2-BP ag – agonists of CRF-BP/CRF-R2 complex, primary screen, cell-based, HEK293, calcium dye fluorescence, uHTS. calcium dye fluorescence (FLIPR); percent of saturating CRF peptide response. activation, % at 13.2 µM. CRF-binding protein / CRF receptor 2 complex (human). 0.46% of 350,000 active;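 active means activation of at least 50%, plus an integration ratio under a set limit after plate pattern correction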;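 further: plate controls were neutral control wells without compound for no effect and CRF at EC100 for full effect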
# Myeloid diff – inducers of myeloid progenitor differentiation, confirmation, cell-based, GFP/Mac1 flow cytometry, cherry pick 01; ER-HoxA9 myeloid progenitors, GFP/Mac1 double-positive flow; shares compounds with Myeloid diff 2; AID 651706, 2012; 2% of 2,300 active; calls only;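 active means share of green or green-and-red cells above 9 and 9% in run 1 or 4 and 3% in run 2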
# GFP autofluor – flagged as fluorescent in myeloid differentiation counter-screen. shares compounds with Myeloid diff 2. 7.4% of 2,300 active. fluorescence response, % (concentration not given with the values). ER-HoxA9 myeloid progenitors, no estrogen, GFP autofluorescence flow cytometry; vehicle wells 0%, positive control 100%;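 active means over 5% cells positive for green fluorescent reporter, or over 2% positive for both it and APC stain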;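 further: range taken on the double positive population between DMSO and positive control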
# Numbers without * were called inactive; i = inactive; nt = no result given; + = active, no number. The list is not random: actives were taken first. Their share in the collection is about 2.2%.
SMILES,cardiac RTF act,RTF Ca sens inh,Myeloid diff 2,CRFBP-R2 block,CRFR2-BP ag,Myeloid diff,GFP autofluor
CCN(CC)CCNC(=O)c1ccc(NC(=O)c2ccc(C(=O)c3ccccc3)cc2)cc1,6,-4,i,-4,1,nt,nt
COC(=O)Cc1ccc(OC2(C)CCN(Cc3ccccc3)C2)cc1 (stereo not drawn),nt,nt,i,nt,nt,nt,nt
C[C@H]1CN=C(N(C)C)N1CCCC1CCCCC1,-1,-7,i,-15,3,nt,nt
CCN1C(c2ccccc2)=C(c2ccccc2)S/C1=C\C=C1/SC(=S)N(C)C1=O,-23,-8,nt,-4,2,nt,nt
CC(NC(=O)c1ccc(Br)cc1)c1ccccc1 (stereo not drawn),0,8,i,43,0,nt,nt
O=C(NCc1cccnc1)c1cc(C2CCCCN2C(=O)c2cccs2)on1 (stereo not drawn),nt,nt,i,nt,nt,nt,nt
COc1ccccc1C(=O)N/N=C/c1ccc2c(c1)OCO2,-4,-1,i,9,-1,nt,nt
O=c1[nH]cnc(O)c1Nc1cccc(Cl)c1,-4,2,i,-17,1,nt,nt
CCCCOc1ccc(OC(=O)Nc2cc(Cl)ccc2OC)cc1,-1,-7,i,81*,-6,+,0
COc1cc(S(=O)(=O)N2CCC(c3nc4ccccc4s3)CC2)ccc1S(=O)(=O)NC1CCCC1,-9,1,i,-31,4,nt,nt
O=C1CC(c2ccccc2)Sc2ccccc2N1 (stereo not drawn),-1,-4,i,0,1,nt,nt
CCn1ncc(C2=NOC(C(=O)Nc3cc(OC)c(Cl)cc3OC)C2)c1C (stereo not drawn),0,-11,i,23,1,i,0
COC(=O)Cc1c(C)c2ccc(OC(=O)c3ccccc3)cc2oc1=O,-4,-7,i,-12,-1,i,0
CCc1cc2cccc(C)c2nc1SCC(=O)N1CCN(C(=O)c2ccco2)CC1,-4,-3,i,-6,2,nt,nt
COc1ccc(F)cc1-c1cc(NC(C)=O)c2ncc(-c3cc(OC)c(OC)c(OC)c3)n2c1,nt,nt,+,nt,nt,i,0
C=Cn1cc[n+](CC(=O)c2ccc(OC)cc2)c1,8,-2,+,1,-1,i,1
C/C(O)=c1/ccc2cccc3nc(C)nc1c23,15,-39,+,-49,26,i,8.4*
CCOc1cccc(N2C(=O)CC(N(CCc3ccc(OC)c(OC)c3)C(=O)CC)C2=O)c1 (stereo not drawn),1,-4,i,20,4,nt,nt
COC(=O)c1ccc(OCC(=O)NC2CCCCCC2)cc1,-2,-10,i,-13,0,nt,nt
Cc1ccc(N2C=Nc3ccc(C)c4nc(C)cc2c34)cc1,-1,0,i,23,1,nt,nt
O=C(O)CCNS(=O)(=O)c1ccc(Oc2ccccc2)cc1,1,-2,i,3,2,i,0
Cc1ccc(S(=O)(=O)NN2C(=O)c3ccccc3NC2c2ccccn2)cc1 (stereo not drawn),2,-7,i,8,-4,nt,nt
Cc1c(C(=O)O)sc(S(=O)(=O)N2CCN(C(=O)Cc3ccc(Cl)cc3)CC2)c1C(=O)O,5,-3,i,-7,3,nt,nt
CN1CCS/C1=C/C=C1/SC(=S)N(Cc2ccccc2)C1=O,96*,-119,+,-78,36,i,23*
Cc1cc(/C=C2\SC(=S)NC2=O)c(C)n1-c1ccccc1,nt,nt,i,-29,8,i,6.9*
SMILES,cardiac RTF act,RTF Ca sens inh,Myeloid diff 2,CRFBP-R2 block,CRFR2-BP ag,Myeloid diff,GFP autofluor
COc1ccc([N+](=O)[O-])cc1Nc1ncnc2ccccc12,7,-11,i,26,-2,nt,nt
Cc1cccc(C(=O)NC2CCN(C(=O)N3CCOCC3)CC2)c1,-1,11,+,4,0,i,0
CCN(CC(=O)Nc1ccc(OC)cc1)C(=O)c1ccc2c(c1)NC(=O)C(C)S2 (stereo not drawn),-3,-7,i,3,0,nt,nt
CN1/C(=C/C=C/c2n(C)c3cc([N+](=O)[O-])c([N+](=O)[O-])cc3[n+]2C)C(C)(C)c2ccccc21,nt,nt,+,11,-3,i,7.2*
Cc1nn2c(N3CCOCC3)c3c(nc2c1-c1ccccc1)CCCC3,-1,2,+,-29,1,i,2
Cc1[nH]c(=O)n(C(C)C)c(=O)c1Br,0,-3,i,11,-1,nt,nt
CCOC(=O)C1CCN(C(=O)COC(=O)/C=C/c2ccc([N+](=O)[O-])cc2)CC1,0,-2,i,-9,-2,i,2
Cc1cccc(-n2ncc3c2CCCC3NC(=O)c2ccc[n+]([O-])c2)c1C (stereo not drawn),-7,-14,i,1,-3,nt,nt
O=C1N[C@@H](Cc2ccccc2)COC(=O)[C@@H](Cc2ccc(F)cc2)CC/C=C/C[C@@H]1CC(=O)N(CCO)Cc1ccccc1,-3,-26,+,-22,2,i,0
COC(=O)C1CCCN1C(=O)c1cccs1 (stereo not drawn),-1,2,+,-16,4,i,0
O=C(CCN1CCN(c2ccccc2)CC1)Nc1ccccc1F,8,-6,i,2,0,i,0
CCC(=O)Nc1ccc(C(=O)COC(=O)c2sc(C)nc2C)cc1,0,-9,i,6,-1,nt,nt
CCOC(=O)N1CCN(C(=O)CSc2nnc(-c3ccc(C)c(C)c3)o2)CC1,-4,-4,i,-1,-2,nt,nt
O=C(Nc1ccncc1)c1cccc(S(=O)(=O)N2CCN(c3ccc(F)cc3)CC2)c1,1,-12,i,7,0,i,1
Cc1nnc(NC(=O)c2cc(-c3ccncc3)nc3c(C)cccc23)s1,-3,-3,i,-24,-1,nt,nt
CCOC(=O)c1[nH]c2ccc(Br)cc2c1NC(=O)CCN1CCCC(C)(C)C1,0,-6,+,-32,0,i,0
CCCN(CC(=O)Nc1ccccc1C)C(=O)C1CCN(S(=O)(=O)c2ccc(C)c(C)c2)CC1,nt,nt,i,5,-2,nt,nt
